# In PubChem BioAssay AID720542 (National Center for Advancing Translational Sciences (NCATS), 2013):
# Out of some 360,000 compounds screened, about 740 (0.21%) were called active. Where a call stands in place of a potency, no number is given. Inconclusive results (about 2%) are left out. Calls follow the shape of the dose curve; as a rule, active = well fitted inhibition curve with a large enough effect; inconclusive = small, poorly fitted or top-dose-only effect; inactive = no such curve, though single readings can be large or run the other way. The sample as a whole holds a higher share of actives than the screen did.
# System: Plasmodium falciparum AMA1 (3D7) - RON2 peptide interaction
# Assay: qHTS for Inhibitors of AMA1-RON; Towards Development of Antimalarial Drug Lead: Primary Screen; also: nearly all actives have a fitted effect of over 45% in size
# Conditions: AlphaScreen AMA1-biotinylated RON2 peptide binding; series mostly up to 58.2 µM
# Source text: Plasmodium, the causative agent of malaria, is one of the world's deadliest parasitic diseases. Currently there is no vaccine available and there is widespread resistance to common anti-malarial drugs. This warrants novel, alternative approaches for developing improved therapy. During infection, one such essential interaction is between two parasite proteins, the apical membrane antigen1 (AMA1) that is translocated onto the merozoite surface and the rhoptry neck protein 2 (RON2), which is transferred to the red blood cells (RBC) membrane during invasion (Besteiro et.al., 2009). Recently, the Miller lab has shown that the interaction between AMA1 and RON2 is essential for junction formation of the parasite with the host cell (Srinivasan et.al., 2011). The binding of the RON2 peptide to the hydrophobic pocket in AMA triggers the formation of the moving junction which provides a firm anchor for the parasite to pull itself into the RBC using its actin-myosin motor; an irreversible step that commits the parasite for invasion. Only one AMA1 and RON2 genes exists in Plasmodium and there are no alternate pathways. Moreover, the region corresponding to RON2 peptide is conserved in all P. falciparum isolates for which sequences are available. The key residues in the AMA1 hydrophobic pocket that binds RON2 are also conserved and indicate a functional constraint governing this essential step in invasion since a short RON2 peptide (RON2L) corresponding to the binding region on AMA1 is sufficient to compete with the native RON2 protein and inhibits invasion (Tonkin et.al, 2011). Therefore, developing small molecule inhibitors of this interaction offers a promising target opening a new arena for anti-malarial therapeutics drug design.
# In collaboration with the Miller lab, a quantitative High Throughput Screen using the AlphScreen technology was developed using a recombinant his-tagged AMA1 and a biotinylated RON2 peptide. This fluorescent screen was assayed against the NIH Molecular Libraries Small Molecule Repository (MLSMR). Inhibition of this protein-protein interaction is the desired outcome of this assay. However, due the limitations of this AlphaScreen assay, a large number of artifacts were observed. An AlphaScreen counterscreen was run to identify the true inhibitors, triage compound activity, and weed out false positives.
# NIH Chemical Genomics Center [NCGC]
# NIH Molecular Libraries Probe Centers Network [MLPCN]
# Assay Submitter (PI): Louis Miller, National Institute of Allergy and Infectious Disease (NIAID)
# Two microliters of his-tagged AMA1 3D7 allele protein (final concentration 25 nM) was dispensed into a 1,536-well assay plate. Small molecules and positive control peptides were pin-transferred (23 nL or 46 nL) via Kalypsys pin-tool equipped with a 1,536-pin array, resulting in final compound and peptide concentration ranges of 91.5 nM - 57.2 µM, and 15.6 nM - 2.00 µM, respectively. Unlabeled RON2 peptide or R1 peptide ([…]) that specifically binds the 3D7 AMA1 was used as a positive control that inhibited the binding of RON2L to AMA1. After 15 minutes incubation, 1 uL of biotinylated RON2 peptide (final concentration 25 nM) or buffer were dispensed and the assay plate was incubated for an additional 30 minutes at room temperature and protected from light. This was followed by an addition of 1 uL mixture of donor and acceptor beads (10 ug/mL final concentrations for each). The plates were incubated for 30 min at room temperature and read using the EnVision(R) plate reader (PerkinElmer). Maximum inhibition response was normalized to the positive control signal while no inhibition response was normalized to the DMSO treated wells.
# Potency is read from the fitted curve at half-maximal effect.
SMILES,Potency,"activity change, negative = inhibition"
Nc1ccc2nc3c(=O)[nH]c(=S)[nH]c3nc2c1,1.41 µM (active),–
C=CCc1cccc2cc(C(=O)Nc3ccc(NC(C)=O)cc3)c(=O)oc12,inactive,–
Cc1ccc(-n2ncc(C(=O)NC3CC3)c2C2CCN(C(=O)OC(C)(C)C)CC2)c(C)c1,inactive,–
COC(=O)c1ccc(NC(=O)CSc2nncc3ccc(OC)c(OC)c23)cc1,inactive,–
COc1ccc2occ(C(=O)c3ccc(N=C(C)N(C)C)cc3)c2c1,inactive,–
CCOCCCN(C)C1CCN(C(=O)c2oc3ccccc3c2NC(=O)COc2cccc(C)c2)CC1,inactive,–
CCCC1CC(C)(C(=O)Cn2[nH]c(=O)ccc2=O)OC1=O (centres undefined),inactive,–
COc1ccc(-c2nc3c(s2)CCc2onc(-c4ccc(Br)cc4)c2-3)cc1,inactive,–
CCCC1(C(=O)OC)NC(c2ccco2)C2C(=O)N(C)C(=O)C21 (centres undefined),inactive,–
Cc1ccc(C(=O)NCCc2nnc(SCC(=O)Nc3cccc(C(=O)O)c3)n2C)cc1,inactive,–
CSc1ccc(/C=N/N2CCN(Cc3ccccc3Cl)CC2)cc1,14.1 µM (active),–
CC1(C(=O)NCC2CCOCC2)Cc2c(-c3cccc(C(N)=O)c3)ccnc2O1 (centres undefined),inactive,–
Cc1ccc(N)cc1-n1c(C)ccc1C,inactive,–
COCCOC(=O)C1=C(C)NC(=O)NC1c1cc2c(cc1Br)OCO2 (centres undefined),inactive,–
CC1(C)C(c2ccccc2)=NC(c2cccnc2)=[N+]1[O-],inactive,–
CCOc1ccccc1-n1c(SCC(=O)NCc2ccco2)nnc1-c1ccncc1,inactive,–
CC(=O)c1ccc(NC(=O)C(C)NCc2ccc(Cl)cc2)cc1 (centres undefined),inactive,–
CC1=C(C(=O)Nc2ccc(Cl)cc2)C(c2ccco2)NC(=O)N1 (centres undefined),inactive,–
CCn1c(SCC(=O)Nc2cc(C)c(Cl)cc2OC)nnc1-c1ccco1,33.6 µM (active),–
CC(C)C(O)C1CCN(Cc2nc(Cc3ccccc3Cl)no2)CC1 (centres undefined),inactive,–
COc1ccc(CNC(=O)COC(=O)C2=Cc3ccccc3OC2)cc1,inactive,–
COc1ccc(C2(CNC(=O)C(c3ccccc3)c3ccccc3)CCOCC2)cc1OC,inactive,–
COc1ccc(CNC(=O)C[C@H]2C[C@H](C(=O)N3CCOCC3)[C@@]3(C)c4[nH]c5cc(CCC(=O)N(C)C)ccc5c4CCN3C2=O)cc1OC,inactive,–
O=C(O)c1ccc2c(=O)n3c(nc2c1)/C(=C/c1ccc(OC(F)F)cc1OC(F)F)CC3,20 µM (active),–
Cc1ccc(S(=O)(=O)/N=C(\CN2CCOCC2)N2CCOCC2)cc1,inactive,–

SMILES,Potency,"activity change, negative = inhibition"
CN(Cc1c(F)cccc1Cl)C(=O)COC(=O)Cn1cnc2ccccc2c1=O,inactive,–
c1ccc(CSc2nnc(-c3ccco3)c(-c3ccco3)n2)cc1,31.6 µM (active),–
CC(=O)c1c(C)[nH]c(C(=O)OCC(=O)Nc2cc(S(=O)(=O)N3CCCCC3)ccc2C)c1C,inactive,–
CC(CC(=O)Nc1ccc(F)cc1F)S(=O)(=O)c1ccc2c(c1)NC(=O)CO2 (centres undefined),inactive,–
COC(=O)Nc1ncc(CN2CCCCC2)s1,inactive,–
Cc1ccccc1NC(=O)COC(=O)c1cc(C)n(C2CC2)c1C,–,4.53% [at 11.6 µM] (inactive)
CN(Cc1ccccc1F)c1cc2c(c3c1ccn3C)C1CCC2O1 (centres undefined),31.6 µM (active),–
CSCc1cc(N2CCOCC2)nc(SCc2ccc(Cl)cc2Cl)n1,inactive,–
Oc1cc(O)c2c(c1)OC(c1ccc(O)c(O)c1)C(O)C2 (centres undefined),inactive,–
COc1ccc(C)cc1S(=O)(=O)Nc1cccc(Cl)c1Cl,inactive,–
COc1ccc(NC(=O)NC2CC3CCCC(C2)N3Cc2ccccc2)cc1 (centres undefined),inactive,–
CN1OC[C@@H]2CN(S(=O)(=O)c3cccc(C(F)(F)F)c3)[C@H](c3ccc(-c4cc5ccccc5o4)cc3)C[C@@H]21,inactive,–
COc1ccc(CN2CCC(c3nc4ccc(Cl)cc4[nH]3)CC2)cc1,inactive,–
O=C(Nc1ccc(CSc2ccccc2)cc1)c1ccc(CN2CCOCC2)cc1,inactive,–
CCCCc1nc2c(=O)[nH]c3ccccc3c2o1,inactive,–
CC1(C)Cc2c(sc(NC(=O)C(=O)NCC3CCCO3)c2C(=O)O)CO1 (centres undefined),inactive,–
Cc1ccc(OCC(=O)Nc2cccc3c2CCCC3)cc1C,inactive,–
COc1cccc(-n2c(=O)c3c(C)c(C(=O)N(C)C)sc3n(CC(=O)NCCc3ccc(OC)c(OC)c3)c2=O)c1,inactive,–
Cc1ccc([N+](=O)[O-])c(OCCCNCC(C)O)c1 (centres undefined),inactive,–
CCn1c(SCC(=O)NC2=NCCS2)nnc1C(C)NC(=O)c1ccccc1F (centres undefined),inactive,–
O=C(Nc1ccc2c(c1)nc1n2CCCCC1)c1cc(S(=O)(=O)N2CCOCC2)ccc1Cl,inactive,–
C=CCn1c(SCc2c(C(=O)OC)sc(N)c2C(=O)OC)nnc1-c1ccc(Cl)cc1,inactive,–
CC(NC(=O)c1ccc(N2CCNCC2)c([N+](=O)[O-])c1)C12CC3CC(CC(C3)C1)C2 (centres undefined),inactive,–
O=C(O)CCCN1C(=O)c2ccccc2Sc2ncccc21,inactive,–
Cn1ccc(=Nc2ccc(NC(=O)c3ccc(N=c4ccn(C)c5ccc([N+](=O)[O-])cc45)cc3)cc2)cc1,inactive,–

SMILES,Potency,"activity change, negative = inhibition"
COCCN(CC(=O)Nc1ccccc1C)S(=O)(=O)c1ccc(S(=O)(=O)N2CCCC2)cc1,inactive,–
O=C(CSc1nnc(-c2ccncc2)o1)Nc1cccc(Cl)c1,inactive,–
COc1cc(C(=O)NNC(=O)CN2C(=O)NC3(CCCC3)C2=O)cc(OC)c1OC,inactive,–
CC(Sc1nnnn1C1CCCCC1)C(=O)O (centres undefined),inactive,–
CC(C)NC(=O)Nc1ccc2c(c1)C(=O)N([C@H](C)CO)C[C@H](C)[C@@H](CN(C)Cc1ccc(C(F)(F)F)cc1)OCCCC[C@@H](C)O2,inactive,–
Cc1csc(=O)n1CCC(=O)OCC(=O)Nc1ccc(N2CCOCC2)cc1,inactive,–
COc1ccc(CN2C(=O)C(C)S/C2=N/N=C/c2ccco2)cc1 (centres undefined),inactive,–
CC(C)(C)c1nnc(N/N=C/c2ccc(O)cc2)n(N)c1=O,inactive,–
c1ccc(CCC2=NCCn3cccc32)cc1,inactive,–
CCC(=C/c1sc2ccc3ccccc3c2[n+]1C)/C=C1\Sc2ccc3ccccc3c2N1C,35.5 µM (active),–
CC1=C(C(=O)OC(C)(C)C)C(c2ccc(Br)cc2)NC(=O)N1CCCC(=O)O (centres undefined),inactive,–
O=C(O)CSC(NC(=O)c1cccnc1)(C(F)(F)F)C(F)(F)F,inactive,–
Cc1ccc(NC(=O)COC(=O)CCc2nc3ccccc3n2-c2ccccc2)c(C)c1,inactive,–
COCCNC(=O)Nc1ccc2nc(-c3ccco3)c(-c3ccco3)nc2c1,7.08 µM (active),–
Cc1nc([N+](=O)[O-])nn1C12CC3CC(CC(Br)(C3)C1)C2,inactive,–
CCc1c(C)[nH]c(=S)c(C#N)c1C,inactive,–
Cc1ncoc1C(=O)NCCC(c1ccccc1)c1ccccc1,inactive,–
CN(/C(=N/S(=O)(=O)c1cccs1)c1ccccc1)c1ccc(O)cc1,inactive,–
CCc1ccc(C2C(C#N)=C(N)N(N3CCOCC3)C3=C2C(=O)CC(C)(C)C3)s1 (centres undefined),inactive,–
CCOc1ccccc1NC(=O)Cn1ncc2ccc([N+](=O)[O-])cc21,inactive,–
Cc1cc(NC(=O)CSc2nnnn2-c2ccc(F)cc2)no1,inactive,–
COC(=O)c1ccc(OCC(O)CN(CCO)CC(O)Cn2ccc3ccccc32)cc1 (centres undefined),inactive,–
COc1ccc2c(c1)c(=Cc1ccc(N(C)C)cc1)c1cc(-c3ccccc3)[n+](C)n12,17.8 µM (active),–
Cc1ccc(NC(=O)CN2CCCCC2)c2c1CC(C)(C)O2,inactive,–
COc1ccccc1/C=N/N1CCN(Cc2ccccc2Cl)CC1,15.8 µM (active),–

SMILES,Potency,"activity change, negative = inhibition"
O=C(CSc1nnc2ccc(-c3ccncc3)nn12)N1CCCCC1,inactive,–
C#CCOCCOCCOCCNc1nc(N2CCN(C(=O)C([C@@H](C)CC)n3cc(C(N)COC(=O)C(F)(F)F)nn3)CC2)nc(N2CCN(C(=O)[C@H](Cc3ccc(O)cc3)n3cc(C(N)[C@H](C)CC)nn3)CC2)n1 (some centres undefined),inactive,–
CCCOc1cc(C)c(S(=O)(=O)n2nnc3ccccc32)cc1C,inactive,–
CN(C(=O)CN(CCO)CC(=O)N(C)C(C)(C)Cc1ccccc1)C(C)(C)Cc1ccccc1,inactive,–
CN(C)c1ccc(C(CC(=O)O)C(=O)O)cc1 (centres undefined),inactive,–
O=C(Nc1ccc(N2CCN(C(=O)c3cccs3)CC2)cc1)c1cccnc1Cl,inactive,–
CCCCCOC(=O)C1=C(C)Nc2nnnn2C1c1ccc(OC)c(OC)c1OC (centres undefined),inactive,–
NC(=O)CC(NC(=O)Cc1ccc(Br)cc1)c1ccc(NC2CC3CCC2C3)c([N+](=O)[O-])c1 (centres undefined),inactive,–
O=C(NCCOc1ccccc1F)Nc1ccc(Br)cc1,inactive,–
CCOC(=O)C1(Cc2ccccc2C(F)(F)F)CCN(C(=O)c2cc(C)n(C)n2)CC1,inactive,–
CC1(C(=O)NCc2ccco2)Cc2c(-c3ccc4c(c3)OCO4)ccnc2O1 (centres undefined),inactive,–
O=C(CN1C(=O)NC2(CCCCCCC2)C1=O)NCc1ccc(F)cc1,inactive,–
CC(=O)Nc1ccc(S(=O)(=O)Nc2nc3n(n2)C(c2ccccc2)CC(=O)N3)cc1 (centres undefined),inactive,–
COCCN(C(=O)c1ccco1)c1nnc(-c2ccc(OC)cc2)s1,inactive,–
CN(c1ccccc1)S(=O)(=O)c1ccc2[nH]c(=O)[nH]c2c1,inactive,–
CCCCC(O)C1=C[N+](=O)CC=C1 (centres undefined),inactive,–
O=c1ccc2c(-c3ccccc3S(=O)(=O)O)c3ccc(O)c(O)c3oc-2c1O,5.01 µM (active),–
CCCCN(C(=O)c1nn(C)c(=O)c2ccccc12)c1c(N)n(CCC)c(=O)[nH]c1=O,inactive,–
COc1ccc(N2C(=O)/C(=C/c3ccco3)C(=O)NC2=S)cc1,15.8 µM (active),–
CC(C)(C)c1ccc(NC(=O)COC(=O)CCc2nc3ccccc3c(=O)[nH]2)cc1,inactive,–
COc1ccc(C(C#N)=C2C=CC(=NO)c3ccccc32)cc1,12.6 µM (active),–
CC1(C)CC(=O)c2cnc3nc4ccccc4n3c2C1,inactive,–
CCC1SC2=NCCN2C1(O)c1ccc(Cl)cc1 (centres undefined),inactive,–
Cc1c(S(=O)(=O)NCc2ccccc2)c(=O)n(C)c(=O)n1C,inactive,–
